# PubChem BioAssay AID651621 (National Center for Advancing Translational Sciences (NCATS), 2012)
# Calls of active or inactive are those of the source.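 Rule for the calls: active = inhibition of 60% or more at 11 µM; inconclusive = inhibition from 30% up to under 60% at 11 µM; inactive = inhibition below 30% at 11 µM.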
# Biological target: Ubiquitin carboxyl-terminal hydrolase 1 (Homo sapiens) + WD repeat-containing protein 48 (Homo sapiens) (UniProt O94782+Q8TAF3)
# Assay: Inhibitors of USP1/UAF1: SAR in USP1/UAF1 diubiquitin SDS-PAGE gel assay
# Conditions: purified USP1/UAF1, K63 diubiquitin cleavage, at 11 µM, active compounds read high
# Text: Deubiquitinating enzymes (DUBs) are a class of enzymes that can cleave isopeptide bond formed between the C-terminal carboxylate of ubiquitin and a lysine side-chain amino group on the target protein. Among them, ubiquitin specific proteases (USPs) constitute the largest DUB family. Human USPs are emerging as promising targets for pharmacological intervention because of their connection to a number of human diseases, including prostate, colon and breast cancer (1, 2), pediatric acute lymphoblastic leukemia (3), and familial cylindromatosis (4). The advantage of inhibiting USPs lies in the potential specificity of therapeutic intervention that can lead to better efficacy and reduce nonspecific side effects. In a collaboration between the University of Delaware and the NIH Chemical Genomics Center, a high-throughput screen assay was developed to screen for USP1/UAF1 inhibitors (5). This assay is a orthogonal assay that tested for activity in a USP1/UAF1 diubiquitin SDS-PAGE gel assay. NIH Chemical Genomics Center [NCGC] […]
# The inhibition assay contains 100 nM for USP1/UAF1, 2 microM K63 linked diubiquitin, and inhibitors at varied concentrations (0.08 microM - 114 microM). […] The intensity of the individual diubiquitin and monoubiquitin band was quantified using Quantity One 4.3.1 (Biorad, Hercules, CA). The percentage of the conversion was determined and used to calculate the reaction rate. […]
# Ubiquitin carboxyl-terminal hydrolase 1 (Homo sapiens) + WD repeat-containing protein 48 (Homo sapiens), sequence (O94782 whole entry, looked up): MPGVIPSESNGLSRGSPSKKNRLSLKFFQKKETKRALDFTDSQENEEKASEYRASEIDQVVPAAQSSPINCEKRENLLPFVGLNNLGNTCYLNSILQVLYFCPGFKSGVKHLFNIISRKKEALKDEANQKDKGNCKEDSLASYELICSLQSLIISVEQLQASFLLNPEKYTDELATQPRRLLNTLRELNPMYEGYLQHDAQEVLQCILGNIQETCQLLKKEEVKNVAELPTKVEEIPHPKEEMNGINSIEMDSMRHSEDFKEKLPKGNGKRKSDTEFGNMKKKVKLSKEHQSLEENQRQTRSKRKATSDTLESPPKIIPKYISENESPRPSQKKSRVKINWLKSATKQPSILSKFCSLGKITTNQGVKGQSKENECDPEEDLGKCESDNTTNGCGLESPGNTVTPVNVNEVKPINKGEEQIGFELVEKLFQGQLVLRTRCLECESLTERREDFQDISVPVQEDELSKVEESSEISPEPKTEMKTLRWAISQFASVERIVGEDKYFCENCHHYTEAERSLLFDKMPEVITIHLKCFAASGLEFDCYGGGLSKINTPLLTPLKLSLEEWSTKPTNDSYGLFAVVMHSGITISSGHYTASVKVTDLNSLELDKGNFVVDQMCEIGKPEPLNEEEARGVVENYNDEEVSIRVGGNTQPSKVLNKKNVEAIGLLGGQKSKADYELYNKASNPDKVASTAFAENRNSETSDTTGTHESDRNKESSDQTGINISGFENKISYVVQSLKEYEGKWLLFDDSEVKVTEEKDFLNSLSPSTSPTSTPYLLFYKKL
# Ubiquitin carboxyl-terminal hydrolase 1 (Homo sapiens) + WD repeat-containing protein 48 (Homo sapiens), sequence (Q8TAF3 whole entry, looked up): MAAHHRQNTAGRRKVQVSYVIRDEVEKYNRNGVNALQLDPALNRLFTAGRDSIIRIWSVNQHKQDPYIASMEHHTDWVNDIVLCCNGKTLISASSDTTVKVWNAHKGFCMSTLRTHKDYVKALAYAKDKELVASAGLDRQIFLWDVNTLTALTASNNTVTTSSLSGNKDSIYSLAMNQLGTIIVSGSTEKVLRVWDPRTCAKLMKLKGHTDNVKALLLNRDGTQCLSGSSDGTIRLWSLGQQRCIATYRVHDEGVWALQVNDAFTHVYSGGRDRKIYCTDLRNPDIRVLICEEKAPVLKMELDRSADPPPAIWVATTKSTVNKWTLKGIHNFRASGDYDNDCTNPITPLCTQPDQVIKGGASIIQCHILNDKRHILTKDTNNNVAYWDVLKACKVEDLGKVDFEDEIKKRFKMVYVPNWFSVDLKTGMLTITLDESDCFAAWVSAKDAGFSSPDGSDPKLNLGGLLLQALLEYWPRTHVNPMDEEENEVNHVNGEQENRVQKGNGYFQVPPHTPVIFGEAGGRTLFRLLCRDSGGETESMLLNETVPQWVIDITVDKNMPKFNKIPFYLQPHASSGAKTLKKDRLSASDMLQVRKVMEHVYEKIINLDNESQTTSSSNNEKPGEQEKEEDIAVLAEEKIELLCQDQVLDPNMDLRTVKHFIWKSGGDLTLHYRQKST
row,SMILES,inhibition
1,Cc1cnc(-c2ccccc2C(C)C)nc1NCc1ccc(-n2ccnn2)cc1,98.5% (active)
